High-throughput results (PubChem BioAssay)
PNC inhibitor: perinucleolar compartment assembly inhibition | PC3M PTB-GFP, PNC prevalence imaging, 16 h; stronger effect = lower value | activity change (PNC), negative = inhibition, % at 10 µM | AID 2417 | actives 3.1% (n = 140,000);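 active means readout at or below -70, meaning at least 70% loss of cells showing the perinucleolar compartment, a nuclear body marking cancer cells; inconclusive means readout between -30 and a set limit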;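 further: plate controls were DMSO wells for no effect and camptothecin positive control wells for full effect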
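Compounds are pinned in duplicate onto adhered PC3M cells stably expressing GFP-tagged PTB and incubated 16 h at 37 C. Cells are then fixed, nuclei stained with Hoechst, and PNC-positive cells counted.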
RGS12 GoLoco inh: inhibitors of human Gai1-RGS12 GoLoco interaction (red fluorophore); Potency, µM (series often up to 61.6 µM), for inactives: top-dose activity, negative = inhibition, hits mostly inhibitors; actives 0.44% (n = 230,000); Gai1:RGS12 GoLoco peptide FP, rhodamine, 10 min; AID 880; P63096; active means well fitted inhibition curve with a large enough effect, not every such curve was filed as active; inactive means no such curve, though single readings can be large or run the other way; further: potency means the concentration at half of the fitted maximal effect; on the % scale 0 is the no-effect control and ±100 the full control effect; nearly all actives have a fitted effect of over 30% in size
Target sequence (P63096 whole entry, looked up): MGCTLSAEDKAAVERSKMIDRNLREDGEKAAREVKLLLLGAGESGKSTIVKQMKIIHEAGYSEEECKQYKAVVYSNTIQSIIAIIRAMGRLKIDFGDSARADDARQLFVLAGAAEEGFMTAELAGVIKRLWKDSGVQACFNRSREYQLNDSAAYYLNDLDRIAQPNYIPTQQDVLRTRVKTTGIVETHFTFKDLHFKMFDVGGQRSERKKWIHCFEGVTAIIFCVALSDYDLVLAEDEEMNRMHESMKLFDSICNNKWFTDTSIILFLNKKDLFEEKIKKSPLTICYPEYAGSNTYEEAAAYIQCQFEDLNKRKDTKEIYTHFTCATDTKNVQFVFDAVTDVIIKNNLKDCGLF
HPGD block: blocks human HPGD enzyme activity. P15428. Potency, µM, for inactives: at the top dose activity change, negative = inhibition, hits mostly inhibitors. purified HPGD, NADH fluorescence kinetic, PGE2 substrate. actives 4.3% (n = 150,000). AID 894; further: potency means the concentration at half of the fitted maximal effect; on the % scale 0 is the no-effect control and ±100 the full control effect
Target sequence (P15428 whole entry, looked up): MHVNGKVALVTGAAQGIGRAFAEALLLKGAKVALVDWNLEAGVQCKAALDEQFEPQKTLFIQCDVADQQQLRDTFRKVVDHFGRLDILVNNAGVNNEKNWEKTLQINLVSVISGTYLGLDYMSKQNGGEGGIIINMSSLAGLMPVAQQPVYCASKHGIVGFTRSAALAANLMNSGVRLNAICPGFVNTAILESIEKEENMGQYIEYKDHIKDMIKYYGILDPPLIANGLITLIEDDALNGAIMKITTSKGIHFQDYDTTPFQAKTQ
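20 nM HPGD preincubated 15 min at room temperature with compound in 50 mM Tris-HCl pH 8, 0.01% Tween 20. Started with 1 mM NAD+ and 30 uM prostaglandin E2; NADH fluorescence (360/450 nm) read 5 times over 30-s intervals, last minus first.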
HTT cytoprotect: Huntington cell model cytoprotection by ATP luminescence. PC12 HTT-Q103 induced, cytoprotection, ATP luminescence, 40 h. Potency, µM (doses to about 56.4 µM), inactives show cytoprotection (ATP increase), most hits filed as activators. actives 0.14% (n = 230,000). AID 1471; active means well fitted curve in the direction sought with a large enough effect; inconclusive means small, poorly fitted or top-dose-only effect, or another doubt; inactive means no such curve, though single readings can be large; an effect the other way counts as inactive or inconclusive; further: potency means the concentration at half of the fitted maximal effect; % of control where 0% means no effect; nearly all actives have a fitted effect of over 45% in size
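Quantitative HTS on tebufenozide-induced (100 nM) PC12 cells expressing HTTQ103 exon 1–GFP; compounds tested as a concentration series; survival measured via cellular ATP.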
HTT aggregate: inhibitors of mutant huntingtin aggregate formation in PC12 cells; PC12 HttQ103-GFP aggregates, Acumen cytometry, 40 h; Potency, µM (doses to about 46.1 µM), inactives show at the highest dose activity change, negative = inhibition, hits mostly inhibitors; actives 1.1% (n = 220,000); active means well fitted curve in the direction sought with a large enough effect; inconclusive means small, poorly fitted or top-dose-only effect, or another doubt; inactive means no such curve, though single readings can be large; an effect the other way counts as inactive or inconclusive; further: potency means the concentration at half of the fitted maximal effect; on the % scale 0 is the no-effect control and ±100 the full control effect; nearly all actives have a fitted effect of over 60% in size
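Huntingtin Q103 exon 1–GFP aggregates in induced PC12 cells (100 nM tebufenozide) were quantified by cytometry from lysates, with compounds dosed in titration.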
ALDH1A1 block: blocks purified human ALDH1A1 activity | P00352 | Purified ALDH1A1, NADH fluorescence, propionaldehyde substrate | Potency, µM (top dose mostly 75.3 µM), for inactives: at the top dose activity, negative = inhibition, most hits filed as inhibitors | actives 7.3% (n = 220,000);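 further: potency means the concentration at half of the fitted maximal effect; plate controls were no enzyme wells and a reference inhibitor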
* marks the source's active call; other numbers are inactive results; ? = inconclusive; . = not tested or not shown; [ ] = dose if it differs, or a comment. Only some compounds are listed: those with a hit (about 11% of all), similar ones and a draw of the others. Unless noted, the call rests on the fitted dose curve; in most records, active means well fitted inhibition curve with a large enough effect (not every such curve was filed as active); inconclusive means small, poorly fitted or top-dose-only effect, or another doubt; inactive means no such curve, though single readings can be large or run the other way.

SMILES | PNC inhibitor | RGS12 GoLoco inh | HPGD block | HTT cytoprotect | HTT aggregate | ALDH1A1 block
COc1ccc(C2CC(c3ccccc3)=NN2C(=O)COC(=O)c2nc3nc(C)cc(C)n3n2)cc1 (stereo not given) | . | 35.1% | . | -18.3% | 15.0% | ?
CN(C)c1ccc(NC(=O)c2cccc(C(=O)Nc3ccc(N(C)C)cc3)n2)cc1 | 118.9 | 18.3% | -17.2% | 23.7%[10 µM] | -27.4% | 8.91µM*
O=C(Nc1ccc(Cl)cc1F)c1ccccc1Br | -81.1* | 3.7% | 15.8µM* | 24.3%[10 µM] | 3.3% | 4.2%
CN(C)c1cccc(O)c1 | . | 1.5% | -8.4% | 3.8% | . | 8.91µM*
COc1ccc(NS(=O)(=O)c2ccc(Br)s2)cc1OC | 7.0 | -6.7% | -7.0% | -11.6%[0.074 µM] | ? | 10.9%
C=CCc1cccc(/C=N/NC(=O)C(C)Nc2ccc(C)cc2)c1O (stereo not given) | 68.4 | -0.1% | -9.1% | 9.0%[10 µM] | 8.91µM* | -4.5%
Cc1cccc(NC(=O)c2cc(NC(=O)c3ccco3)ccc2Cl)n1 | -110.0* | -5.4% | -7.2% | -7.1%[10 µM] | -11.4% | -12.8%
C[n+]1cc(-c2ccccc2)n2c1CCCCC2 | 36.4 | 4.47µM* | -3.3% | -14.4% | ? | -5.2%
CCc1sc(C(C2C(=O)CC(C)(C)CC2=O)C2C(=O)CC(C)(C)CC2=O)cc1[N+](=O)[O-] | . | 5.6% | . | 9.4%[10 µM] | -12.6%[9.22 µM] | 14.1µM*
O=C1CC(=O)N(CCNc2ncc(C(F)(F)F)cc2Cl)C(=O)N1 | 48.9 | 29.3% | -17.9% | 23.6% | 0.0% | 7.2%
O=C(Nc1ccc2c(c1)C(=O)N(c1ccccc1)C2=O)C1CCCO1 (stereo not given) | -20.3 | 3.9% | -10.1% | -5.4%[10 µM] | -1.9% | 14.1µM*
C/C(N)=C(/C#N)C(=O)CSc1nnc(-c2ccccc2)n1C | . | 2.1% | . | 22.8%[10 µM] | -4.7%[9.22 µM] | .
CSCC[C@@H]1NC(=O)C/C=C\[C@@H](C)COC(=O)[C@@H](CCSC)NC(=O)C/C=C\[C@@H](C)COC1=O | . | . | . | 5.6%[10 µM] | . | -4.8%[13.5 µM]
Cc1sc(NC(=O)c2ccco2)c(CN2CCN(Cc3ccccc3)CC2)c1C | . | 8.0% | . | -75.8% | ? | 28.2µM*
COc1ccc(NC(=O)C2C3CCC4C(CCC32)C4(Cl)Cl)cc1 (stereo not given) | -11.4 | 2.0% | -11.4% | . | -3.0% | -0.7%
CC(C)c1ccc(NC(=O)NC2CC3CCC(C2)N3Cc2cccs2)cc1 (stereo not given) | . | -6.6% | . | -17.3% | -10.2% | -1.2%
O=C1c2cccc3cccc(c23)C(=O)N1Nc1ccccc1 | . | 6.2% | . | -6.9%[10 µM] | -1.7%[9.22 µM] | 25.1µM*
COc1ccc(-c2nc3cnc(N4CCOCC4)nc3n(Cc3cccc(OC)c3)c2=O)cc1 | . | -5.4% | . | 15.5% | . | ?
COc1ccccc1CCn1c(=O)c(-c2ccccc2)nc2cncnc21 | . | 9.5% | -3.4% | 12.1% | . | -8.6%
CCCCn1nnc(NC(=S)NC(=O)c2cccs2)n1 | 22.0 | . | . | 6.6%[10 µM] | 11.4% | 20µM*
CCOC(=O)c1ccc(N2C(=O)CC(Nc3ccc(CCO)cc3)C2=O)cc1 (stereo not given) | 34.7 | 2.8% | -23.4% | -3.2% | ? | 15.8µM*
O=C(NC1CC1)c1sc2cc([N+](=O)[O-])ccc2c1Cl | -24.2 | 3.6% | 25.1µM* | . | -13.1% | 6.7%
CC1(C)CC(=O)C(N=Nc2cc3c(cc2[N+](=O)[O-])OCCO3)=C(O)C1 | . | -24.4% | . | -10.9%[10 µM] | 28.8% | 0.562µM*
COc1ccc(CNC(=O)C2COc3ccccc3O2)c(OC)c1 (stereo not given) | 12.2 | 1.8% | 4.47µM* | -9.9% | 15.6% | ?
COCCn1c(SCC(=O)N2CCCCC2)nc2cccnc21 | -82.9* | -11.0% | -7.4% | -18.8%[10 µM] | -2.2% | -5.6%
SMILES | PNC inhibitor | RGS12 GoLoco inh | HPGD block | HTT cytoprotect | HTT aggregate | ALDH1A1 block
Cc1oc2nc(SCC(=O)N3CCCCC3)nc(N)c2c1C | 4.2 | 10.7% | 1.41µM* | -21.2%[10 µM] | -13.5% | ?
Cc1ccc(S(=O)(=O)c2cnc(-c3ccccc3)nc2N2CCN(C)CC2)cc1 | . | 1.7% | . | -37.7% | -9.0% | 2.24µM*
O=c1c(O)c(-c2ccc(O)c(O)c2)oc2c(OC3OC(CO)C(O)C(O)C3O)c(O)cc(O)c12 (stereo not given) | . | -6.2% | 28.2µM* | -59.0% | . | ?
COc1cc(/C=N/Nc2nc(C)nc3c2cnn3-c2ccccc2)ccc1O | . | 5.0% | . | -56.0% | -12.5% | -5.8%
O=C(CCCOc1ccc(Cl)cc1Cl)N1CCN(c2ccccn2)CC1 | -7.1 | 1.2% | ? | -11.7% | -15.3% | -12.4%
C/C(Cl)=C\Cn1c(O)c(N=NC(N)=S)c2ccccc21 | . | 5.3% | . | -45.1%[10 µM] | -20.1%[9.22 µM] | 1µM*
Fc1ccc(N2CCN(C(c3cccs3)c3nnnn3CCc3ccccc3)CC2)cc1 (stereo not given) | 33.1 | -0.5% | -1.9% | 21.5%[10 µM] | -21.3% | 1µM*
C/C=C/C=C/C=O | . | 6.2% | -8.1% | 3.4% | . | 25.1µM*
O=C(Nc1ccc(F)c(Cl)c1)c1ccc2c(=O)n3c(nc2c1)CCCCC3 | ? | . | . | -10.4% | -31.9% | 25.1µM*
COc1ccc(N2C(=O)[C@H]3CCC=C[C@H]3[C@@H]2c2ccccc2Br)cc1 | . | -8.1% | -20.4% | -330.2% | . | 7.08µM*
Cc1cc(=O)[nH]c(N/N=C/c2cn(CCC#N)nc2-c2ccccc2)n1 | . | 10.8% | . | . | 20.3% | -7.4%
COC(=O)C1=C(C(=O)c2ccccc2)C(c2cccs2)n2nnnc2N1 (stereo not given) | ? | 4.1% | -6.5% | 7.7%[10 µM] | 3.7% | 22.4µM*
COc1ccc(/C=N/NS(=O)(=O)c2ccc(C)cc2)cc1OC(=O)c1ccc(C)cc1 | -7.6 | -28.2% | -22.8% | 29.6% | 18.4% | ?
C#CCCCO/N=C1/C[C@@H](O)[C@@H](O)[C@@H]2[C@@H]3C(=O)N(CC)C(=O)[C@H]3CC[C@H]12 | . | . | . | 0.6%[10 µM] | . | 1.7%[13.5 µM]
CCCN1CN(Cc2ccccc2)CNC1=S | ? | 10.0% | -4.2% | -16.5%[10 µM] | -12.7% | 1.6%
S=C(Nc1ccc(Nc2ccccc2)cc1)Nc1ccccn1 | . | 31.8% | . | -52.2% | 2.7%[9.22 µM] | 15.8µM*
CC(=O)N(Cc1ccc(Br)cc1)c1cccc(C)c1C | . | -2.3% | . | -18.8% | -6.5% | ?
COC(=O)CNC(c1ccccc1Cl)c1cc(Br)ccc1NS(=O)(=O)c1ccc(C)cc1 (stereo not given) | 50.6 | 4.5% | -6.0% | 19.2%[10 µM] | ? | 8.5%
Cc1cccc(NC(=S)NCCC(C)C)c1 | -4.9 | -25.9% | 28.2µM* | -5.4%[0.074 µM] | 4.3% | -5.0%
CN(C)C1C(=O)C(C(N)=O)C(=O)C2(O)C(=O)C3C(=O)c4c(O)ccc(Cl)c4C(O)C3CC12 (stereo not given) | . | 5.6% | -20.1% | ? | . | -7.3%
CC(C)c1onc(C(=O)NC(C)c2ccccc2)c1[N+](=O)[O-] (stereo not given) | . | 1.3% | . | -41.4% | 4.47µM* | ?
COc1ccc(NC(=O)Nc2ccccc2F)cc1Cl | . | 2.4% | . | -31.5% | -9.1%[9.22 µM] | 8.0%
COC(=O)[C@@H](NC(=O)NCc1cccs1)C(C)C | 11.2 | -9.2% | -3.3% | 4.7%[0.074 µM] | -14.1% | -10.2%
